This is a sample that favours compounds with a hit; in the whole collection about 4.2% have one here.
GDH-TPI inh: GDH-TPI coupled enzyme inhibition counter-screen | actives 1.2% (n = 360,000) | GDH-TPI coupled enzyme counterscreen, NADH absorbance | inhibition, % at 4.8 µM; in the data active means inhibition above about 30%;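 further: 0% = DMSO wells and 100% = wells lacking the enzyme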
FBA Mtb inh: Mtb fructose-bisphosphate aldolase inhibition; actives 2.3% (n = 360,000); P9WQA3; purified M. tuberculosis FBA, fluorescence read-out; AID 588726; inhibition, % at 1 µM; in the data active means inhibition above about 27%;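 further: 0% = vehicle and 100% = reference inhibitor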
PrPC TRFRET: inhibitors of human cell surface prion protein PrPC; P04156; TR-FRET read-out; inhibition, % at 13.8 µM; actives 0.43% (n = 370,000); AID 720596; in the data active means inhibition above about 24%; further: 0% = median of the test wells and 100% = reference compound wells
BJeLR lethal: kills HRASV12-expressing BJeLR cells; BJeLR (HRASV12) viability, CellTiter-Glo ATP luminescence, 48 h; inhibition, % (test concentration not listed); actives 0.17% (n = 300,000); in the data active means inhibition above about 50%; inconclusive means no clear call, values can overlap the other calls
RecA splice inh: Mtb RecA intein splicing inhibition; inhibition, % (concentration not given with the values); actives 0.75% (n = 290,000); cell-free RecA intein splicing, fluorescence; AID 2221; in the data active means inhibition above about 30%; inconclusive means no clear call, values can overlap the other calls;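 further: 0% = vehicle wells and 100% = reference inhibitor control wells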
Target sequence (P9WHJ3 whole entry, looked up, canonical isoform): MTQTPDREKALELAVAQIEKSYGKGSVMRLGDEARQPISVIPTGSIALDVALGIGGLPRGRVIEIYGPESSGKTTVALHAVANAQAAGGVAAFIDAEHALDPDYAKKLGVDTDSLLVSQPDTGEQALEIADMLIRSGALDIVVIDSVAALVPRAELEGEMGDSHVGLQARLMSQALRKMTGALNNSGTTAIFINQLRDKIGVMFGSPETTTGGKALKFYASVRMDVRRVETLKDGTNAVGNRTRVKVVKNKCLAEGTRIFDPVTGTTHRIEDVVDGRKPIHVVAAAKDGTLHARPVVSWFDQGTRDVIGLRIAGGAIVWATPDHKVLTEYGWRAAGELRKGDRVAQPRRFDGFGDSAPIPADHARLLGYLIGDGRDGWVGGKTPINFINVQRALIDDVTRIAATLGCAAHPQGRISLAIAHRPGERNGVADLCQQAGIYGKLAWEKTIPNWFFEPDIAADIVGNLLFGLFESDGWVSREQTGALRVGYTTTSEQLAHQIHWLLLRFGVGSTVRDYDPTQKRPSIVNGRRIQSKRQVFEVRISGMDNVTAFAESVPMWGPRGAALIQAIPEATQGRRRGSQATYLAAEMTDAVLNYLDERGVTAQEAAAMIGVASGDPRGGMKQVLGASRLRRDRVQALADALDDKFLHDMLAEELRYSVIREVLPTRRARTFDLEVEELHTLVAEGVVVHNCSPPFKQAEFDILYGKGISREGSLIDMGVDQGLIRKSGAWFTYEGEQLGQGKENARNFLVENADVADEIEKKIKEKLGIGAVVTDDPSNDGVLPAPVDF
GFP chromo cs: counter-screen GFP chromophore formation inhibition; shares compounds with RecA splice inh; cell-free GFP chromophore formation, fluorescence; EC50, µM; actives 83% (n = 2,100); AID 434968; call rule not given here
* marks the source's active call; other numbers are inactive results; u = inconclusive; x = not tested or not shown.

SMILES | GDH-TPI inh | FBA Mtb inh | PrPC TRFRET | BJeLR lethal | RecA splice inh | GFP chromo cs
Nn1cnc2c(c1=O)C1(CCCCC1)Cc1ccccc1-2 | 9 | 2 | 8 | 4 | 2 | x
C#CCOc1ccc(Br)cc1C(c1c(C)[nH][nH]c1=O)c1c(C)[nH][nH]c1=O | -3 | 0 | -1 | -8 | 94* | 2.2*
Nc1ccc2ncccc2c1 | 1 | 2 | -4 | -2 | 70* | 16*
COc1ccc(CSc2nnc(SCc3ccccc3)s2)cc1 | x | x | -1 | x | x | x
Cc1ccc(Sc2ncnc3onc(C)c23)cc1 | 0 | -3 | 5 | -4 | 41* | >38
COC(CN(C(=O)CCl)C(C(=O)NC1CCCCC1)c1ccc(Cl)cc1)OC (stereo not given) | -11 | -1 | 5 | -1 | 35* | 34*
O=C1C=C(Nc2ccccc2)c2ccccc2C1=O | 8 | -7 | -3 | -8 | 70* | 0.85*
N#C/C(=C\c1ccc(O)c([N+](=O)[O-])c1)c1nc2ccccc2s1 | 6 | -20 | -6 | -4 | 51* | 23*
NC(=O)c1ccccc1OCc1cccc2ccccc12 | 6 | 1 | 6 | 0 | -1 | x
Cc1ccc(CNC2CCC23CCC(c2ccccc2)CC3)o1 (stereo not given) | x | x | 2 | x | x | x
CC(C)c1nnc(NC(=O)c2nc(S(=O)(=O)Cc3ccccc3F)ncc2Cl)s1 | x | x | -9 | 2 | 83* | 14*
O=C1NCCCC2c3c(cc(Br)c(O)c3Br)OC12N1CCCCC1 (stereo not given) | 6 | 1 | -5 | 9 | 38* | 5.5*
CCC(C)NC(=O)c1cn(CCOC)c(=O)c2c1c1ccccc1n2C (stereo not given) | 0 | 15 | 11 | 11 | 0 | x
CCOC(=O)[C@]12CCCC=C1N(CCCOC)C(=O)[C@@H]2CC(=O)NCc1ccccc1 | x | x | -11 | x | x | x
CC(=O)OCCNc1cc(N2CCN(C)CC2)c2noc3c2c1C(=O)c1ccccc1-3 | 9 | 5 | -80 | x | x | x
O=C(CSCc1ccc([N+](=O)[O-])cc1)N/N=C/c1cccnc1 | -1 | 4 | -15 | -9 | 38* | >38
O=C1CCCC2=C1C1(O)C(=O)c3ccccc3C1(O)O2 (stereo not given) | -5 | 5 | 1 | -8 | 89* | 10*
COC(=O)[C@@]12CCCCC=C1N(CCc1ccc(Cl)cc1)C(=O)[C@H]2CC(=O)NCC12CC3CC(CC(C3)C1)C2 | x | x | -6 | x | x | x
CCOC(=O)C(C(=O)OCC)c1cc(Br)c2noc3c2c1C(=O)c1ccccc1-3 | 2 | 4 | -15 | 18 | 82* | 3.3*
O=c1cc(-c2ccc(Cl)c(Cl)c2)[nH][nH]1 | 8 | -4 | 0 | 3 | 88* | 6.6*
CC(=O)c1csc(Nc2ccccc2Cl)n1 | -9 | 0 | -4 | 0 | 13 | x
Cc1cc(C)cc(C(=O)OCCN2CCN(C3CN(Cc4cn(Cc5ccc([N+](=O)[O-])cc5)nn4)S(=O)(=O)C3)CC2)c1 (stereo not given) | x | x | -16 | x | x | x
COc1ccc(S[C@]2(C(=O)NC(C)C)CC(=O)N[C@@H]2c2ccc(OC)cc2)cc1 | x | x | -7 | x | x | x
Cc1ccc2nc(/C(C#N)=C\c3ccc([N+](=O)[O-])o3)[nH]c2c1 | 8 | -5 | -4 | 18 | 34* | 8.4*
Oc1ccc(/C=N/Nc2ccc(C(F)(F)F)cn2)c(O)c1 | 24 | -2 | -4 | 17 | 42* | >38
SMILES | GDH-TPI inh | FBA Mtb inh | PrPC TRFRET | BJeLR lethal | RecA splice inh | GFP chromo cs
CCc1[nH]nc2c1C1(CCN(C(=O)c3ccccc3)CC1)C(C#N)=C(N)O2 | 0 | -1 | 9 | -12 | 67* | 29*
CCCCCCN(C(=O)CCl)c1ccccc1 | -8 | 2 | -4 | 19 | 54* | 19*
CCc1ccc(C(=O)Cn2ncc(Cl)c(Cl)c2=O)cc1 | 9 | 2 | -3 | 1 | 15 | x
COc1ccc(C(C(=O)NC2CCCCC2)N(C(=O)CCl)c2ccc(Cl)cc2)cc1 (stereo not given) | -4 | 3 | x | 26 | 67* | u
CN1CCN(C2=C(Cl)C(=O)C(c3cnc(N4CCCCC4)s3)=C(Cl)C2=O)CC1 | 14 | 5 | x | -12 | 83* | 3.7*
Cc1[nH]c2ccccc2c1C(C#N)(C#N)C1C(=O)c2ccccc2C1=O | 14 | -5 | 1 | 12 | 42* | 34*
O=C(Nc1ccc(-c2nc3ccccc3c(=O)o2)cc1)c1ccco1 | 21 | -2 | 22 | 5 | 0 | x
Nc1ccc(N=Nc2ccccc2)c2ccccc12 | 0 | 1 | 5 | 1 | 24 | x
Cc1ccc(-n2nc(C)c3c2OC(N)=C(C#N)C3c2cccs2)cc1 (stereo not given) | 5 | 1 | 2 | 5 | 65* | 5*
COc1ccc(C(=O)N(C)[C@H]2C[C@H]3c4[nH]c5cccc(-c6ccccc6)c5c4CCN3C[C@H]2[C@H](C)O)cc1 | x | x | -9 | x | x | x
COc1cc(-n2nc(C)c3c2OC(N)=C(C#N)C3c2ccccc2)c(Cl)c(Br)c1O (stereo not given) | 15 | -8 | -1 | -1 | 72* | 20*
O=C(CN1C(=O)S/C(=C\C=C\c2ccccc2)C1=O)Nc1ccccc1C(=O)O | 35* | -2 | 6 | 7 | 60* | 10*
CCOC(=O)C1=C(C)OC(N)=C(C#N)C1c1ccc(OC)c(CSc2ccccn2)c1 (stereo not given) | 17 | 5 | 6 | 3 | 5 | x
CCCCn1c(=O)cc(O)c2ccccc21 | 7 | 0 | 6 | -2 | 1 | x
Cc1[nH]n(-c2ccccc2)c(=O)c1C(c1ccc([N+](=O)[O-])cc1)c1c(C)[nH]n(-c2ccccc2)c1=O | 11 | -9 | x | 2 | 95* | 1.6*
Cc1cccc(-n2c(-c3ccc(Br)o3)n[nH]c2=S)c1 | -1 | 0 | -3 | -3 | 1 | x
COc1ccc(C2CC(c3ccc(F)cc3)=NN2c2ccccc2)cc1OC (stereo not given) | -10 | 11 | 10 | 3 | 13 | x
NS(=O)(=O)c1ccc(CCNC(=O)COc2ccc3c4c(c(=O)oc3c2)CCC4)cc1 | 28 | 23 | -8 | 0 | -4 | x
O=C(NCc1ccc2c(c1)OCO2)c1nc(S(=O)(=O)Cc2ccccc2)ncc1Cl | 2 | -4 | 0 | 6 | 53* | 14*
CCOC(=O)CSc1n[nH]c(NC(=O)CC)n1 | -7 | 3 | -7 | -2 | 3 | x
O=C(CCl)N1CCCC1c1ccc2c(c1)OCCO2 (stereo not given) | -6 | -1 | 1 | 14 | 74* | 33*
O=C1C(=O)c2ccccc2C([O-])=C1[n+]1ccccc1 | 15 | -4 | -73 | -6 | 84* | 6.9*
